Measurements as given in PubChem BioAssay AID1508608 (The Scripps Research Institute Molecular Screening Center, 2020).
Screen size: about 2,300 compounds; about 20 (0.9%) were called active. The full list was thinned out, with actives kept by preference. Unmarked numbers belong to inactive results.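 The calls were made as follows: active = mean activation across replicates above 26.72%, the hit cutoff set for this confirmation screen; inactive = the rest.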

These compounds were tested against G-protein coupled receptor 151 (Homo sapiens) (UniProt Q8TDV0) (assay: GPR151 activators, triplicate retest, confirmation, cell-based, PathHunter beta-arrestin, luminescence, set 2 (AID 1508608;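 also: 0% = plate median of compound wells and 100% = EA reagent high control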)). Settings: GPR151 PathHunter beta-arrestin cells, 90 min, at 11.2 µM, active compounds read high; 100% = signal from added EA reagent unless noted.
Chain of G-protein coupled receptor 151 (Homo sapiens) (Q8TDV0 whole entry, looked up): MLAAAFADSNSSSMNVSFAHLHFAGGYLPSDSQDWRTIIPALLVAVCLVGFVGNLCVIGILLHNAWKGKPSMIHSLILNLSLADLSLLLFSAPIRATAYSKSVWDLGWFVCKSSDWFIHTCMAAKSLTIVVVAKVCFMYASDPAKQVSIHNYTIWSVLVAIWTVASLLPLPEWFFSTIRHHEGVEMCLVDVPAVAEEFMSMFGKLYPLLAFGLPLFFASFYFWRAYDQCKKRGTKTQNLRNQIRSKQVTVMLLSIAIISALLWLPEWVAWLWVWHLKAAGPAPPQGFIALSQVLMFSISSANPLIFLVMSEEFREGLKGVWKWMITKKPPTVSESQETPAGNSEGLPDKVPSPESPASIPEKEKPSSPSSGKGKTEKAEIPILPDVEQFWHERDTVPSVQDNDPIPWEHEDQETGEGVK

Q: `CC[n+]1c(/C=C/C=C2\N(C)c3ccccc3C2(C)C)n(-c2ccccc2)c2cc(Cl)ccc21` was tested. Which activation did it give?
A: 13.7%

Q: With `CCCCOc1ccc(C(=O)Nc2ccc(Cl)cc2C(=O)c2ccccc2)cc1` as the compound, how does the activation read?
A: -0.96%

Q: With `CC[n+]1c(/C=C/C=C2\N(C)c3ccccc3C2(C)C)n(-c2ccccc2)c2ccc(C)cc21` as the compound, how does the activation read?
A: 19.5%

Q: How did the activation turn out when `C[C@@H]1O[C@@H](O[C@H]2C[C@@H](O)[C@]3(CO)[C@H]4[C@H](O)C[C@]5(C)[C@@H](C6=CC(=O)OC6)CC[C@]5(O)[C@@H]4CC[C@]3(O)C2)[C@H](O)[C@H](O)[C@H]1O` was run?
A: 13.4% [setting not given]

Q: How did the activation turn out when `CCn1c(/C=C/C=C2\N(C)c3ccccc3C2(C)C)[n+](Cc2ccccc2)c2ccccc21` was run?
A: 35.2% (active)

Q: With `C[C@H]1CC[C@@H]2[C@@H](C)[C@H]3[C@H](CC4[C@@H]5CC=C6CC(O[C@@H]7O[C@H](CO)C(O[C@@H]8O[C@@H](C)[C@H](O)[C@@H](O)[C@H]8O)[C@H](O)[C@H]7O[C@@H]7O[C@@H](C)[C@H](O)[C@@H](O)[C@H]7O)CC[C@]6(C)[C@H]5CC[C@@]43C)N2C1` (stereo not given in full) as the compound, how does the activation read?
A: 81.8% (active)

Q: How did the activation turn out when `O=C(Nc1ccc(Cl)cc1C(=O)c1ccccc1)c1cc([N+](=O)[O-])ccc1Cl` was run?
A: -4.58%

Q: For `COCCOC(=O)C1=C(C)OC(N)=C(C#N)C12C(=O)N(CC(=O)OC)c1ccccc12` (stereo not given), which activation is on record?
A: -4.79%

Q: How did the activation turn out when `CCCCn1c(C)c(C(=O)OCC)c2cc(OC(=O)CCC)c3ccccc3c21` was run?
A: 1.16%

Q: How did the activation turn out when `CCOC(=O)c1nc2ccccc2c(=O)n1-c1ccc(C)cc1Br` was run?
A: -0.06%
